Laboratory results taken from the supplement of paper PMC12636033.
± gives the standard deviation of the averaged measurements. In all, about 33,000 sequences were measured (“E-score (rank enrichment, -0.5 to 0.5)”: median about -0.0028, highest 2% from about 0.23 on). For the sample, the highest values were picked, then their nearest neighbours and some sequences at random.

test system: 2Sb-muMax20 (muMax20 with two 1,3-bis(methyl)benzene Cys staples, A13C/A17C and Q88C/A92C, C-terminal Lys); assay: PBM 8-mer E-score (E-score (rank enrichment, -0.5 to 0.5)); higher = stronger preferential binding
Procedure: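 Protein binding microarray (universal PBM chip covering all 10-mers in fixed probe flanks) with chemically synthesized human Max(13-93) bHLH-LZ analogs (not full-length Max) bearing noncanonical residues (hArg, Tha, Aib, Nle at 65) and aromatic Cys staples. Read-out per 8-mer (and its reverse complement): E-score (rank-based enrichment, -0.5 to 0.5) and Z-score of median probe intensity.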

Sequence | PBM 8-mer E-score
TATTAAAA | 0.142 ± 0.065
AAATAACA | 0.0873 ± 0.044
ACCCAAGT | 0.282 ± 0.052
ATATGATA | 0.257 ± 0.058
GGATTGTA | 0.156 ± 0.046
ATCATGAT | 0.267 ± 0.045
CAAAATAG | 0.0583 ± 0.12
ACGTGGTG | 0.316 ± 0.034
CTTAGCTA | -0.0391 ± 0.023
CATGTAGC | 0.084 ± 0.043
AGTCGCCC | -0.0113 ± 0.15
CAATAATA | 0.233 ± 0.066
CGATCCAA | -0.286 ± 0.0083
ACGATCGC | 0.0439 ± 0.021
CATGGGGA | 0.172 ± 0.05
GGACAGAC | -0.211 ± 0.04
ATAGTGCG | 0.0132 ± 0.011
AACCTTGT | -0.108 ± 0.054
GAATATTC | 0.166 ± 0.09
CACCATTA | -0.044 ± 0.042
TAGCTTCA | 0.122 ± 0.05
ACCCTTGA | -0.145 ± 0.041
ATAAGAAA | 0.144 ± 0.013
AGCGTCAA | -0.0167 ± 0.026
TAACGTTA | 0.0083 ± 0.027
TCGCCCCA | 0.24 ± 0.018

Sequence | PBM 8-mer E-score
TGCCCCCA | 0.0887 ± 0.0026
AACAATGC | 0.23 ± 0.044
AGGGAAAG | 0.06 ± 0.037
CCGCCCCC | -0.265 ± 0.034
GGCTATTA | 0.116 ± 0.04
AGGGGCAC | -0.0355 ± 0.044
AACAAATA | 0.269 ± 0.024
GTATTAAA | 0.177 ± 0.05
CTACCCCC | -0.0941 ± 0.072
CCCTATTA | 0.0897 ± 0.046
GAAATACA | -0.0423 ± 0.015
AAATTATG | 0.168 ± 0.0019
CCCGTCGA | -0.109 ± 0.064
AACGCGGA | -0.0532 ± 0.04
ATTAACAC | 0.239 ± 0.026
AAATAGGG | 0.286 ± 0.0043
AATATCCA | 0.0444 ± 0.082
CTTACACC | -0.035 ± 0.078
AACAATTG | 0.143 ± 0.022
ATGCCGAC | -0.112 ± 0.0097
CAATATTA | 0.106 ± 0.017
CAAGAAGA | 0.0996 ± 0.012
CGAAATTA | -0.0924 ± 0.033
AATAAATG | 0.226 ± 0.0099
TACATCGA | 0.106 ± 0.022
CATGCATC | 0.0655 ± 0.044

Sequence | PBM 8-mer E-score
TCCCAACA | 0.0292 ± 0.05
ACGCGCCC | 0.00592 ± 0.048
ACAATAAT | 0.2723 ± 0.0017
CGTGGAGA | 0.0751 ± 0.065
ATCGGCTG | -0.182 ± 0.06
TCTAGTCA | 0.105 ± 0.035
ATTCTGAA | 0.0149 ± 0.024
ACGAACTG | -0.134 ± 0.02
ACTACGTC | 0.0847 ± 0.0011
CGCCCCAG | 0.0881 ± 0.046
ATTAATTG | 0.175 ± 0.039
ACCCCTCC | 0.258 ± 0.052
CACCTCTG | -0.0833 ± 0.03
TCTTTCAA | 0.0646 ± 0.0097
CATACAAG | 0.0617 ± 0.023
CGACGGAA | -0.109 ± 0.041
ACCCGCCC | 0.274 ± 0.11
GACGGAAC | -0.127 ± 0.049
ACAACAAA | 0.189 ± 0.045
CGAAAACC | -0.0224 ± 0.019
ATTTTATA | 0.206 ± 0.038
ACCCCTAG | 0.11 ± 0.029
ACTCCGAC | -0.182 ± 0.046
TACCTTAA | -0.0174 ± 0.012
AAGTGGGT | 0.1 ± 0.0081
CGCTGTAA | -0.00707 ± 0.013

Sequence | PBM 8-mer E-score
ATAAACGC | -0.0771 ± 0.058
ATAAGTTA | 0.241 ± 0.01
GCGCGGGA | -0.038 ± 0.036
CAATTGGA | 0.105 ± 0.079
CAGCACGC | -0.176 ± 0.048
CCTGCATC | -0.118 ± 0.02
CTTAATAA | -0.0695 ± 0.0064
CCGCCCAA | -0.0271 ± 0.08
TAATAACA | 0.0232 ± 0.011
GGCCACGA | -0.0901 ± 0.0031
ACAAGAAC | 0.152 ± 0.045
AATAATAG | 0.146 ± 0.0061
GCAACACC | 0.0523 ± 0.023
CATAAGTA | 0.163 ± 0.049
CCCACTCG | -0.168 ± 0.084
GTATTATA | 0.238 ± 0.024
GTGCAATA | 0.118 ± 0.07
TGCCCCAA | 0.304 ± 0.012
AAAATGCC | 0.00067 ± 0.042
AACCCTTC | 0.11 ± 0.054
AAACCCTG | 0.029 ± 0.12
ATAGGAAT | -0.00103 ± 0.048
ATCTTAAC | 0.0878 ± 0.048
TACAAATA | 0.166 ± 0.013
CGACGTGC | -0.0806 ± 0.038
AAACCCTA | 0.244 ± 0.089

Sequence | PBM 8-mer E-score
CACACTTA | 0.15 ± 0.045
CACAACAC | 0.219 ± 0.035
CCCAAATA | 0.24 ± 0.02
CGCCCCCC | -0.286 ± 0.14
CACGTGTA | 0.3871 ± 0.0038
AAAGCATG | 0.181 ± 0.039
ACTGGCAG | -0.182 ± 0.042
ATATATGC | 0.196 ± 0.029
ATGATACC | 0.127 ± 0.024
GTTCCCCA | 0.0903 ± 0.0034
CATTGTAC | 0.238 ± 0.031
CAATGCTC | -0.0184 ± 0.021
GATATTAC | 0.187 ± 0.088
AATTGGGG | 0.317 ± 0.0083
AACCCAAT | -0.0928 ± 0.095
ATTAACAA | 0.154 ± 0.00047
TGCCCGAA | -0.0214 ± 0.05
GGCCCACA | -0.0654 ± 0.04
AATATTAA | 0.335 ± 0.045
AAGTATAT | 0.136 ± 0.0036
CATTTATA | 0.137 ± 0.013
ACCCTCCC | 0.289 ± 0.04
CGAGAGCA | -0.0422 ± 0.048
TAAGTGTA | -0.00771 ± 0.18
AACAAGAT | 0.136 ± 0.05
AATTTCCC | 0.301 ± 0.032

Sequence | PBM 8-mer E-score
CAGACACG | -0.0916 ± 0.036
TCAATTGA | 0.1 ± 0.058
CAATTCCA | 0.021 ± 0.024
AATACCCG | -0.105 ± 0.092
ATAGGGGA | 0.18 ± 0.0034
ACCCAAGA | 0.0956 ± 0.071
AACATATA | 0.237 ± 0.031
AATTATTC | 0.0609 ± 0.0053
CCACCCCA | 0.275 ± 0.1
ACCGCGGT | -0.115 ± 0.037
CAAATTTC | 0.208 ± 0.085
ATCCAAGG | -0.161 ± 0.034
GCCGTGTA | 0.0129 ± 0.059
ACCCCCAT | -0.188 ± 0.066
GGAATGTA | 0.0875 ± 0.012
CGAACAAG | -0.08043 ± 0.00071
ATTGATGA | 0.0883 ± 0.037
AAGACCGT | -0.244 ± 0.028
CTTGGCGC | -0.0178 ± 0.027
AATAGGGA | 0.23 ± 0.0053
ACATAATA | 0.302 ± 0.0096
CAACATGG | 0.138 ± 0.066
CGTGTGAA | -0.155 ± 0.051
AATCACAT | 0.245 ± 0.025
ATTCGTCC | 0.232 ± 0.032
AGTCAATA | 0.09 ± 0.0033

Sequence | PBM 8-mer E-score
GATAGCCC | 0.0239 ± 0.026
AACCACGT | 0.304 ± 0.0045
TCCATTAA | -0.0453 ± 0.043
CGGCGCAA | -0.0906 ± 0.015
ATTCCGTA | -0.178 ± 0.0038
ACTGCGCC | -0.18 ± 0.0093
ACGCATAT | 0.246 ± 0.0099
ATTTGAGA | 0.152 ± 0.034
AAGTGCCC | 0.0017 ± 0.086
ACATACCC | -0.0475 ± 0.056
CATTAATG | 0.18 ± 0.016
CTGTAATA | 0.0526 ± 0.019
GATTGTAC | 0.051 ± 0.031
AGCGGTAA | -0.128 ± 0.0078
ACATGTAC | 0.309 ± 0.014
ATATAGCA | 0.175 ± 0.016
GGCCACAC | -0.0997 ± 0.082
AATGAGAA | -0.0163 ± 0.03
CCTATCGA | 0.15 ± 0.023
CGTGCATA | 0.165 ± 0.016
GGGGCGTA | 0.15 ± 0.08
